Results reported in PubChem BioAssay (NCATS).
Inconclusive results are not listed. The source made the active and inactive calls. The call rests on the fitted dose curve; in most records, active means well fitted curve in the direction sought with a large enough effect; inconclusive means small, poorly fitted or top-dose-only effect, or another doubt; inactive means no such curve, though single readings can be large; an effect the other way counts as inactive or inconclusive.

Experiments:
[1] = qHTS for Inhibitors of Plasmodium falciparum (DD2) proliferation (AID 504314);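 further: parasite DNA measured by SYBR Green fluorescence after red cell lysis; plate controls were DMSO vehicle for no effect and artemisinin wells for full effect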
Outline: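 Erythrocytes infected with P. falciparum (0.3% parasitemia, 2.5% hematocrit final) were incubated with compounds for 72 h at 37C, 5% CO2. Parasite DNA was detected by SYBR Green I fluorescence after saponin/Triton lysis, normalized to artemisinin (0.29 uM) and DMSO controls.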

[2] = qHTS for Inhibitors of Plasmodium falciparum (GB4) proliferation (AID 504315); further: nearly all actives have a fitted effect of over 50% in size; further: potency means the concentration at half of the fitted maximal effect;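 on activity change, negative = inhibition: 0% = DMSO vehicle and -100% = 0.29 µM artemisinin control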
Outline: (§1)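 Erythrocytes infected with P. falciparum line (0.3% parasitemia, 2.5% hematocrit final) incubated with compounds 72 h at 37 °C, 5% CO2; SYBR Green lysis buffer added, fluorescence read next day. Normalized to 0.29 uM artemisinin and DMSO.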

[3] = qHTS for Inhibitors of Plasmodium falciparum (7G8) proliferation (AID 504316);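 further: series mostly up to about 6.7 µM; 0% = DMSO vehicle and -100% = 0.29 µM artemisinin full kill; nearly all actives have a fitted effect of over 65% in size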
Outline: as §1

[4] = qHTS for Inhibitors of Plasmodium falciparum (CP250) proliferation (AID 504320);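 further: plate controls were DMSO vehicle for no effect and 0.29 µM artemisinin control for full effect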
Outline: as §1

[5] = qHTS for Inhibitors of Plasmodium falciparum (HB3) proliferation (AID 504318);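 further: 0% = DMSO vehicle and -100% = artemisinin control; nearly all actives have a fitted effect of over 60% in size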
Outline: as §1

[6] = target: Cytochrome P450 3A4 (Homo sapiens) (UniProt P08684); experiment: qHTS Assay for Inhibitors and Substrates of Cytochrome P450 3A4 (AID 884); further: series mostly up to about 57 µM; on the % scale 0 is the no-effect control and ±100 the full control effect; nearly all actives have a fitted effect of over 50% in size
Chain of Cytochrome P450 3A4 (Homo sapiens) (P08684 whole entry, looked up): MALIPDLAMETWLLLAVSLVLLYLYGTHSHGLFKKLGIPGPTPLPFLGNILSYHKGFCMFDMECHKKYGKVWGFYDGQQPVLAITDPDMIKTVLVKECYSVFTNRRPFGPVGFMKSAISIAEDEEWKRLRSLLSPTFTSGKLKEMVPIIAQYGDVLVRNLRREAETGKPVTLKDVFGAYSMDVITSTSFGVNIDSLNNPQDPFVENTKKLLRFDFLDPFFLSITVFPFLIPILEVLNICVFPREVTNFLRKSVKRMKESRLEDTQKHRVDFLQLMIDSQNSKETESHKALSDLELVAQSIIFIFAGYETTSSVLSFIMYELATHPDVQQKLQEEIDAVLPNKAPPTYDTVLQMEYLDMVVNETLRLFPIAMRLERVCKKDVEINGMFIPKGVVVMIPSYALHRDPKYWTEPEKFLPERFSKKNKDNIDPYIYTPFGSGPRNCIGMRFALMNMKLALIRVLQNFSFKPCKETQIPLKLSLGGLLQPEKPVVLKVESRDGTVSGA
Outline: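 20 nM human CYP3A4 with 25 uM Luciferin-PPXE (at KM) in 200 mM KPO4, preincubated 10 min with compound; NADPH regeneration started a 60 min RT reaction. Luciferin detected by luminescence, normalized to 57 uM ketoconazole as full inhibition.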

[7] = target: Cytochrome P450 2C19 (Homo sapiens) (UniProt P33261); experiment: qHTS Assay for Inhibitors and Substrates of Cytochrome P450 2C19 (AID 899); further: potency means the concentration at half of the fitted maximal effect; nearly all actives have a fitted effect of over 60% in size
Chain of Cytochrome P450 2C19 (Homo sapiens) (P33261 whole entry, looked up): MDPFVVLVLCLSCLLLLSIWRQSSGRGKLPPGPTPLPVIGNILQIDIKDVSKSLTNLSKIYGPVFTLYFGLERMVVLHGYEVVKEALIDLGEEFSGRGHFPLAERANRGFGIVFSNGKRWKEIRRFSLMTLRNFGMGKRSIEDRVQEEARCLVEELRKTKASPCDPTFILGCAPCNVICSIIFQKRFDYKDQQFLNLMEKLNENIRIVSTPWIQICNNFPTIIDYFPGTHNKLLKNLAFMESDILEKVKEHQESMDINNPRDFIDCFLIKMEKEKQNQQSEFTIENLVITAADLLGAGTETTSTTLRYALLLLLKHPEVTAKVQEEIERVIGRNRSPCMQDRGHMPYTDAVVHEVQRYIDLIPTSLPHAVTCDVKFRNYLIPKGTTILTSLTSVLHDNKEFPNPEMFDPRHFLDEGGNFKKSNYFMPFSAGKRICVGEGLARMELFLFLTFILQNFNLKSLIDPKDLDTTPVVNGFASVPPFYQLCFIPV
Outline: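 Luminescence readout of luciferin formed from 10uM Luciferin-H EGE (KM level) by 5 nM CYP2C19 in 50mM KPO4. 60 min NADPH-driven reaction at 37C after 10 min compound preincubation; data scaled to 57uM ketoconazole inhibition.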

COC(=O)C1=C(C(=O)OC)[C@@H]2N(C)c3ccccc3[C@@]23C[C@@H](C(=O)OC)N(C(=O)c2cccs2)C3=N1
inactive: Potency [1] | Potency [2] | Potency [3] | Potency [4]

CCCCCCCC1=Cc2ccc(F)cc2C(C(C(=O)OC)C(=O)OC)N1C(=O)OC (stereo unspecified)
inactive: activity, negative = inhibition [1] -0.0199% [at 1.12 µM] | Potency [4]

C#CCCCON=C1C[C@@H](O)[C@H](O)[C@H]2[C@@H]3C(=O)N(C4CCCCC4)C(=O)[C@@H]3CC[C@@H]12
inactive: Potency [1] | Potency [2] | Potency [5] | Potency [4]

COc1ccc(C=CN(CCc2ccc(OC)c(OC)c2)C(=O)c2ccccn2)cc1
inactive: Potency [1] | Potency [5] | Potency [4]

COC(=O)CCC(=O)OC1(C)C(=O)C=C2C=C(C3CC3)N(Cc3ccc(OC)cc3)C=C2C1=O (stereo unspecified)
inactive: Potency [1] | Potency [2] | Potency [5] | Potency [4]

COC(=O)C12CC3(CCC4C5C(C(OCc6ccccc6)C41)C52)OCCO3 (stereo unspecified)
active: Potency [7] 1580 nM
inactive: activity change, negative = inhibition [6] -29.8% [at 11.4 µM] | Potency [1] | Potency [2] | Potency [3] | Potency [5] | Potency [4]

CCCCCCCC1=CC2=C(Cl)C(=O)C(C)(OC(C)=O)C(=O)C2=CO1 (stereo unspecified)
inactive: Potency [1] | Potency [3] | Potency [5] | Potency [4]

COc1cc2c(cc1OC)CSC1C(=O)N(C)C(SC2)C(=O)N1C
inactive: Potency [1] | Potency [2] | Potency [5] | Potency [4]

CCN1C(=O)N(S(=O)(=O)C(F)(F)F)C(c2ccccc2)C(C(=O)OC)=C1C (stereo unspecified)
inactive: Potency [1] | Potency [2] | Potency [3] | Potency [4]

COC1=C[C@H](C(=O)NC2CCN(Cc3ccccc3)CC2)[C@@]2(C)Cc3ccccc3[C@@H]2CC1=O
inactive: Potency [1] | Potency [2] | Potency [4]

COC(=O)CCCC1=CC2=C(c3ccccc3)C(=O)C(C)(OC(=O)C3CCCC3)C(=O)C2=CN1CCN1CCOCC1 (stereo unspecified)
inactive: Potency [1] | Potency [2] | Potency [5] | Potency [4]

C=CCNC(=O)[C@H]1C=C(OC)C(=O)C[C@H](c2ccccc2)[C@H]1C
inactive: Potency [1] | Potency [2] | Potency [5] | Potency [4]

CCOC(=O)CN1C(=O)NC(c2ccc(Br)cc2)C(C(C)=O)=C1C (stereo unspecified)
inactive: Potency [1] | Potency [5] | Potency [4]

COc1ccc2c(c1)O[C@@H](c1cccc(C(F)(F)F)c1)[C@H](OC(=O)NC1CCCC1)C2=O
inactive: Potency [1] | Potency [2] | Potency [4]

COC(=O)C1=C(C)N(CC#C[Si](C)(C)C)C(=O)N(C(C)=O)C1c1ccccc1 (stereo unspecified)
inactive: Potency [1] | Potency [2] | Potency [3] | Potency [5] | Potency [4]

COC(=O)[C@H]1O[C@@H](c2cc(OC)c(C)c(OC)c2OCc2ccccc2)[C@H](C)[C@@H]2O[C@]12C
active: Potency [2] 2130 nM

CCCCc1nc2c(c3c1C[C@H](C)OC3)CN(S(=O)(=O)CCCC)CC2
inactive: Potency [1] | Potency [2] | Potency [3] | Potency [5] | Potency [4]

CC(=O)C1=C(C)N(CCC=Cc2ccccc2)C(=O)NC1c1ccccc1 (stereo unspecified)
inactive: Potency [1] | Potency [5] | Potency [4]

COC(=O)CCCC1=CC2=CC(=O)C(C)(O)C(=O)C2=CO1 (stereo unspecified)
inactive: Potency [1] | Potency [2] | Potency [3] | Potency [5] | Potency [4]

COC(=O)N[C@H](CC(C)=O)c1cccc(F)c1
inactive: Potency [2] | Potency [3] | Potency [5] | Potency [4]

C[C@@H]1CC[C@H]2C(=O)N(Cc3ccccc3)C[C@H](O)CN2[C@@H]1c1ccc(Br)cc1
active: Potency [2] 1690 nM
inactive: Potency [4]

CC(C)=CCCC(C)=CC=CC1=CC2(C)CC1(C)C(C=C(C)CCC=C(C)C)CC2=O (stereo unspecified)
inactive: Potency [2] | Potency [4]

COc1cccc(-c2coc3ccc(Br)cc3c2=O)c1
inactive: Potency [2] | Potency [5] | Potency [4]

C=C(CCN1C=C(C(=O)OCC)C(c2ccccc2)NC1=O)c1ccc(Cl)cc1 (stereo unspecified)
inactive: Potency [2] | Potency [4]

COCCN1C(=O)N[C@@H](CCc2ccccc2)[C@H](C(=O)OC)[C@H]1C
inactive: Potency [2] | Potency [3] | Potency [5] | Potency [4]

CCN1C(=NCCc2c[nH]c3ccccc23)NC(c2cccc(F)c2)C(C(=O)OC)=C1C (stereo unspecified)
inactive: Potency [5] | Potency [4]

C=C(C)CO[C@H]1C=C[C@@H](c2ccccc2)O[C@H]1CO
inactive: Potency [2] | Potency [5] | Potency [4]

C[C@H]1CC[C@H]2C(=O)N(Cc3ccccc3)C[C@@H](O)CN2[C@H]1c1ccc(Br)cc1
inactive: Potency [4]

COCCN1C(=O)NC(CCc2ccccc2)C(C(=O)OC)=C1C (stereo unspecified)
inactive: Potency [5]
